Screening results (PubChem BioAssay)
An excerpt weighted towards active compounds, which were near 9.2% of everything screened.
HPGD block = blocks human HPGD enzyme activity. purified HPGD, NADH fluorescence kinetic, PGE2 substrate. 150,000 compounds, 4.3% hits. P15428. Potency, µM, for inactives: top-dose activity change, negative = inhibition, actives largely listed as inhibitors. AID 894; also: % is scaled to controls: 0 for no effect and ±100 for the full control effect
Target sequence (P15428 whole entry, looked up): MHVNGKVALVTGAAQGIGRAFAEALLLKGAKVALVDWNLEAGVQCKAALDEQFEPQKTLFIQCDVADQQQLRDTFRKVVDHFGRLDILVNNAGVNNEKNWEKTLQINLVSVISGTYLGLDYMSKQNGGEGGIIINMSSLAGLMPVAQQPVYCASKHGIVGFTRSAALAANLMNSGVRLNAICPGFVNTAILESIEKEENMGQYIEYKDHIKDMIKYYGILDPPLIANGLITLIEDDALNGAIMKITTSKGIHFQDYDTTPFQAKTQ
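20 nM HPGD preincubated 15 min at room temperature with compound in 50 mM Tris-HCl pH 8, 0.01% Tween 20. Started with 1 mM NAD+ and 30 uM prostaglandin E2; NADH fluorescence (360/450 nm) read 5 times over 30-s intervals, last minus first.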
JMJD2E inh = blocks human JMJD2E demethylase activity; B2RXH2; JMJD2E catalytic domain, FDH-coupled NADH fluorescence (FDH is formaldehyde dehydrogenase); Potency, µM (highest dose often 57.1 µM), inactives show at the top dose activity change, negative = inhibition, hits mostly inhibitors; 230,000 compounds, 1.6% hits; AID 2147;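 also: 0% = wells with enzyme and -100% = buffer wells without enzyme; nearly all actives have a fitted effect of over 50% in size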
Target sequence (B2RXH2 1-337 limits assumed): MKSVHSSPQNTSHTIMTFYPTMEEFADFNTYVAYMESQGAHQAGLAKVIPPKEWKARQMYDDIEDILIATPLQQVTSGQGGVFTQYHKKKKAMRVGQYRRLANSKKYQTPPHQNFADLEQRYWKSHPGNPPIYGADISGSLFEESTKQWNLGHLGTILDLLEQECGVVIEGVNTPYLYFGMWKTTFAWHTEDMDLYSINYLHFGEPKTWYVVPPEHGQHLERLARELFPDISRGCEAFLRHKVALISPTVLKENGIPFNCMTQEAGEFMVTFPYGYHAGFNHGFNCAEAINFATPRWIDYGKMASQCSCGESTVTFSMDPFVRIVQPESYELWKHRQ
ALDH1A1 inh = inhibitors of human aldehyde dehydrogenase 1A1. 220,000 compounds, 7.3% hits. Purified ALDH1A1, NADH fluorescence, propionaldehyde substrate. P00352. Potency, µM (top dose mostly 75.3 µM), for the others: at the top dose activity, negative = inhibition, most hits filed as inhibitors;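 also: plate controls were no enzyme wells and a reference inhibitor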
LMNA splice mod = LMNA splicing modulation. HeLa LMNA splicing GFP/RFP minigene ratio, 48 h. Potency, µM (series often up to 46.1 µM), without a hit: top-dose ratio change, negative = inhibition, actives largely listed as inhibitors. 200,000 compounds, 0.01% hits. AID 1487; active = well fitted inhibition curve with a large enough effect in the signal ratio, with a control signal flat, not every such curve was filed as active; inconclusive = small, poorly fitted or top-dose-only effect, or effect the other way, or a change in a side signal; the % refers to the signal ratio; also: % is scaled to controls: 0 for no effect and ±100 for the full control effect
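S3 HeLa cells stably expressing lamin A-EGFP splicing minigene plus DsRed2, 600 cells/well, 48 h compound exposure at 37C. Laser-scanning cytometry; analysed as GFP (500-530 nm)/RFP (575-640 nm) total intensity ratio; 0.5% DMSO vehicle.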
HTT cytoprotect = cytoprotection in Huntington HTT-Q103 PC12 cell model | 230,000 compounds, 0.14% hits | Potency, µM (series often up to 56.4 µM), inactives show cytoprotection (ATP increase), actives largely listed as activators | AID 1471 | PC12 HTT-Q103 induced, cytoprotection, ATP luminescence, 40 h; active = well fitted curve in the direction sought with a large enough effect; inconclusive = small, poorly fitted or top-dose-only effect, or another doubt; inactive = no such curve, though single readings can be large; an effect the other way counts as inactive or inconclusive; also: % of control where 0% means no effect; nearly all actives have a fitted effect of over 45% in size
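Cells were plated at 1500 per well in phenol red-free DMEM with 5% equine and 5% calf serum. Tebufenozide (100 nM final) and compounds were added, then ATPlite reagent, and luminescence was read.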
HttQ103 aggreg = inhibitors of mutant huntingtin aggregate formation in PC12 cells. PC12 HttQ103-GFP aggregates, Acumen cytometry, 40 h. Potency, µM (series often up to 46.1 µM), for inactives: at the top dose activity change, negative = inhibition, most hits filed as inhibitors. 220,000 compounds, 1.1% hits. AID 1688; active = well fitted curve in the direction sought with a large enough effect; inconclusive = small, poorly fitted or top-dose-only effect, or another doubt; inactive = no such curve, though single readings can be large; an effect the other way counts as inactive or inconclusive; also: % is scaled to controls: 0 for no effect and ±100 for the full control effect; nearly all actives have a fitted effect of over 60% in size
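PC12 cells stably carrying ecdysone-inducible HTT exon 1 Q103–GFP were induced with tebufenozide (100 nM final) and treated with library compounds in titration. GFP aggregates in lysates were counted by laser scanning cytometry.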
Numbers without * were called inactive; ? = inconclusive; nt = no result shown; ! = a repeat was not active; [ ] = another dose, or the depositor's remark. Unless noted, calls follow the shape of the dose curve; as a rule, active = well fitted inhibition curve with a large enough effect (not every such curve was filed as active); inconclusive = small, poorly fitted or top-dose-only effect, or another doubt; inactive = no such curve, though single readings can be large or run the other way. Potency is read from the fitted curve at half-maximal effect.

SMILES	HPGD block	JMJD2E inh	ALDH1A1 inh	LMNA splice mod	HTT cytoprotect	HttQ103 aggreg
N=c1c2c(-c3ccccc3)c(-c3ccccc3)n(Cc3ccco3)c2ncn1Cc1ccco1	-2%	3%	-1%	?	-154%	11µM*
CCOc1ccc(NCc2cc3c(C(C)(C)C)nn(-c4ccccc4)c3[nH]c2=O)cc1	-18%	?	?	9%	-43%	-18%
CC(O)c1nc2ccccc2n1CC(=O)Nc1ccc2c(c1)OCCO2 (stereo not drawn)	nt	9%	4%	10%[46 µM]	-43%[10 µM]	7%
O=C(NC(=S)Nc1nc(-c2ccccc2)cs1)c1ccco1	nt	7%	14µM*	?	-31%	19%
O=C(O)C1CCCCC1C(=O)Nc1cccc(C(=O)N2CCCCC2)c1 (stereo not drawn)	-22%	-1%	3%	-6%	4%[0.074 µM]	-4%
O=C(c1cc(F)c(F)cc1Cl)N1CCOCC1	-17%	5%	10%	1%	-4%[10 µM]	-11%
C[C@@H](CN(C)C[C@H]1C(=O)O[C@@H]2C[C@@]3(C)CCC[C@]4(CO4)C3CC21)[C@H](O)c1ccccc1 (stereo partly drawn)	-2%	-11%	-8%	nt	26%	nt
C=CCc1cccc(C2C(C)CCC3C(=O)N4C(CCC(C)C4c4cccc(CC=C)c4)C(=O)N32)c1 (stereo not drawn)	nt	nt	6.3µM*	nt	0%[10 µM]	nt
COc1cc(/C=C(\C#N)c2[nH]nc(N)c2C#N)cc(OC)c1O	16µM*	-1%	-7%	?	-24%	5%[9.22 µM]
Cc1nc2nc(SCc3ccc([N+](=O)[O-])cc3)[nH]c2cc1Br	nt	3%	nt	nt	3%[10 µM]	-9%[9.22 µM]
CN1CCc2c(cc(O)c(O)c2Cl)C(c2cccc(Cl)c2)C1 (stereo not drawn)	7%	14µM*	-4%	?	nt	nt
Cc1ccc(-n2ncc3c(N4CCCC4)ncnc32)c(C)c1	-17%	?	-1%	?	-17%	?
Cn1c(N)c(C(=O)COC(=O)c2ccc(S(=O)(=O)N3CCCCC3)cc2)c(=O)n(C)c1=O	nt	9%	1%	nt	4%	22%
CCCc1ccc(C#N)c(SC2CC(=O)N(c3ccc(OC)cc3)C2=O)n1 (stereo not drawn)	nt	-11%	?	?	24%[10 µM]	9%[9.22 µM]
CCN(CC)CCCNC(=O)c1ccc(Cc2nc3ccccc3[nH]2)cc1	-4%	nt	0%	nt	nt	nt
Cc1ccc(-c2noc(CCC(=O)NC3CCCc4ccccc43)n2)cc1 (stereo not drawn)	-6%	4%	?	?	nt	3.2µM*
COc1cc(NC(=O)CCc2c(C)nn(-c3ccc4nncn4n3)c2C)cc(OC)c1OC	nt	nt	nt	3%[46 µM]	nt	nt
C[N+](C)(C)CCCCCC[N+](C)(C)C	-4%	6%	2%	?	?	-10%
COc1cccc(S(=O)(=O)NCc2ccc(C(=O)NCC3CCCO3)cc2)c1 (stereo not drawn)	16µM*	0%	14µM*	-1%	17%[10 µM]	4%
CN(C)c1ccc(C(=O)N2CC(=O)N(CCc3ccccc3)C(=O)C2)cc1	?	1%	6.3µM*	12%	-18%	15%
O=C1Cc2c([nH]c3ccc(Br)cc23)-c2ccccc2N1	-26%	?	10%	?	16µM*!	nt
CN(C)c1ccc(/C=C(\C#N)c2ccccn2)cc1	-22%	-5%	9.5µM*	?	-86%[10 µM]	5%
CCOC(=O)C1=C(C)OC(N)=C(C#N)C1c1ccc(C)s1 (stereo not drawn)	nt	?	22µM*	?	-17%	-3%
C/C(CC(=O)Nc1ccc(Cl)c(C(F)(F)F)c1)=N\NC(=O)c1cccc(O)c1	-7%	0%	5%	?	-11%[10 µM]	-13%
COc1ccc2ccccc2c1/C=N/NC(=O)c1sc(N)c(C#N)c1C	-29%	?	?	6%	12%[10 µM]	8%
SMILES	HPGD block	JMJD2E inh	ALDH1A1 inh	LMNA splice mod	HTT cytoprotect	HttQ103 aggreg
CSc1ccc(C(=S)N2CCN(CCO)CC2)cc1	25µM*	-1%	22µM*	-4%	-4%[10 µM]	-17%
COc1cc(C(=O)CCN2CCC(c3ccccc3)C2)cc(OC)c1OC (stereo not drawn)	-4%	2%	0.04µM*	-22%	?	?
N#CCN1CCC(c2cc(-c3ccco3)n[nH]2)CC1	nt	-28%	22µM*	-5%[46 µM]	-29%	-8%
CCN(CC)c1ccc(/C=N/Nc2cccc(C)c2)c(O)c1	22µM*	?	10µM*	8%	41%[10 µM]	-5%
Cc1ccc(SCc2ccc(C(=O)N3CCCC3)cc2)cc1	nt	-8%	?	nt	-40%	11µM*
CC(=O)N(Cc1ccc(F)cc1)C1=C(NCc2ccccc2)C(=O)c2ccccc2C1=O	-8%	?	2%	?	-98%	8.9µM*
CCN(CC)C(=O)CSc1nc(-c2ccccc2)cc(=O)[nH]1	nt	-2%	?	-4%[46 µM]	2%[10 µM]	9%[9.22 µM]
Cc1[nH]c2ccccc2c1[C@H]1[C@@H](CC#N)C1(C)C	-26%	-4%	22µM*	-9%	6%[10 µM]	-3%
CC(C)Oc1ccc(CNC(=O)Cn2c(=O)oc3ccccc32)cc1	20µM*	-4%	-10%	-3%	1%	?
CN(CC(=O)O)Cc1c(O)c(Cl)cc(Cl)c1Cl	-6%	nt	6%[13.5 µM]	nt	-4%[10 µM]	nt
COc1ccc(C(=O)OCCN2CCCCC2)cc1	nt	9%	4%	17%[46 µM]	6%	5%
O=C(O)C(S)[C@@H](S)C(=O)O (stereo partly drawn)	4.5µM*	?	3.5µM*	nt	?	nt
Cc1noc(C)c1-c1cc(Nc2ccccc2)ncn1	nt	nt	?	?	-41%	nt
COC(=O)c1sc2nc3c(cc2c1N)C(=O)CC(C)(C)C3	-1%	2%	0.89µM*	4%	-9%[10 µM]	15%[9.22 µM]
